Source: PubChem
A selection: hits, their analogues and other compounds. The true share with any hit is near 19%.
IL-1B inflam inh: inflammasome signaling inhibition, IL-1 beta readout; THP-1 LPS/ATP IL-1B secretion, AlphaLISA, 16 h; hits give low values; activity change, % at 57.5 µM; actives 4.7% (n = 360,000); in the data active means activity change below about -50%; inconclusive means mostly about -30% to -49%
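THP-1 cells pretreated 1 hr with compounds (up to 57.5 uM final), then stimulated with LPS (250 ng/mL final) plus ATP (1.25 mM final); secreted IL-1B measured by AlphaLISA after 16 hr, decreased signal indicating inhibition.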
DT40 TDP1 no CPT: qHTS for Inhibitors of human tyrosyl-DNA phosphodiesterase 1 (TDP1): qHTS in cells in absence of CPT; Potency, µM (highest dose often 46.2 µM), most hits filed as inhibitors; actives 15% (n = 420,000); AID 686978, 2013; DT40 Tdp1-/- hTDP1 cells, no CPT, ATP luminescence, 48 h; further: nearly all actives have a fitted effect of over 55% in size
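Camptothecin absent (DMSO only). Human TDP1-complemented DT40 knockout cells, 400 cells/well, 37 °C for minimum 48 hr; ATP measured via CellTiter-Glo, 30 min dark incubation, luminescence.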
DT40 TDP1 CPT: growth inhibition of DT40 Tdp1-/-;hTDP1 cells with camptothecin (screen for TDP1 inhibitors) | chicken DT40 Tdp1-/-;hTDP1 cells + 20 nM CPT, ATP luminescence, 48 h | AID 686979 | Potency, µM (doses to about 46.2 µM), hits mostly inhibitors | actives 12% (n = 420,000); further: nearly all actives have a fitted effect of over 55% in size
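Chicken DT40 Tdp1-/- cells complemented with human TDP1, 400 cells/well, exposed to compounds plus 20 nM camptothecin for at least 48 h at 37 C; viability read as ATP content by CellTiter-Glo luminescence.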
HT1080NT lethal: kills 2HG-producing HT-1080-NT fibrosarcoma cells; HT-1080-NT fibrosarcoma viability, CellTiter-Glo ATP luminescence, 48 h; Potency, µM (highest dose often 46.1 µM), usual class: cytotoxic; actives 1.6% (n = 360,000); AID 686970;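 further: NT is the 2HG producing partner of a matched IDH1 knockdown line; nearly all actives have a fitted effect of over 55% in size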
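Toxicity toward the 2HG-producing NT line was scored as %Activity, normalised to DMSO and no-cell wells, from CellTiter-Glo luminescence after 48 hours' treatment.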
HT1080 IDH1KD tx: toxicity to HT-1080 IDH1 knockdown cells (counter line); HT-1080 IDH1 knockdown viability, ATP luminescence, 48 h; Potency, µM (series often up to 46.1 µM), actives largely listed as cytotoxic; actives 2% (n = 360,000); AID 686971
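In this qHTS, HT-1080 cells depleted of IDH1 are exposed for 48 h at 37 °C to compound titrations. Toxicity is scored from CellTiter-Glo luminescence, with DMSO as full viability and medium alone as none.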
uPA surface inh: cell surface uPA generation inhibition; cell surface uPA generation assay, qHTS; Potency, µM (doses to about 38.3 µM), hits mostly inhibitors; actives 0.31% (n = 330,000); active means well fitted inhibition curve with a large enough effect; inconclusive means small, poorly fitted or top-dose-only effect; inactive means no such curve, though single readings can be large or run the other way; tested in mouse RAW 264.7 cells; further: nearly all actives have a fitted effect of over 55% in size
Each line names hits and unclear results; the compound was inactive in the other large screens. Unless noted, the call rests on the fitted dose curve; in most records, active means well fitted curve in the direction sought with a large enough effect; inconclusive means small, poorly fitted or top-dose-only effect, or another doubt; inactive means no such curve, though single readings can be large; an effect the other way counts as inactive or inconclusive.

O=S(=O)(Nc1ccccc1)c1cccc2nsnc12	none
O=C(CN1CCN(Cc2ccccc2)CC1)Nc1ccc2c(c1)CCC2	IL-1B inflam inh -86, DT40 TDP1 no CPT inconclusive
O=c1c(S(=O)(=O)c2cccc(Cl)c2)cn(Cc2ccccc2)c2cc(N3CCCCC3)c(F)cc12	none (no result: IL-1B inflam inh, HT1080NT lethal, HT1080 IDH1KD tx, uPA surface inh)
O=S(=O)(NC1CCCCC1Oc1ccccc1)c1ccc(Cl)cc1 (configuration not stated)	DT40 TDP1 no CPT inconclusive, HT1080NT lethal inconclusive, HT1080 IDH1KD tx inconclusive
CCC(C)(C)n1nnnc1C(c1cc2ccc(OC)cc2[nH]c1=O)N1CCc2ccccc21 (configuration not stated)	DT40 TDP1 CPT inconclusive, HT1080NT lethal inconclusive, HT1080 IDH1KD tx 11µM (no result: uPA surface inh)
CN(C)c1cccc(F)c1C(=O)NC(=O)Nc1ccc(Cl)cc1	DT40 TDP1 no CPT 6.5µM, DT40 TDP1 CPT 5.2µM, HT1080NT lethal inconclusive, HT1080 IDH1KD tx inconclusive
CCC(=O)N(Cc1cc2cc(OC)ccc2[nH]c1=O)c1ccccc1OC	IL-1B inflam inh inconclusive, DT40 TDP1 no CPT inconclusive, DT40 TDP1 CPT inconclusive (no result: uPA surface inh)
CCOc1ccc(CCNC(=O)CCc2c(C)nc3c4c(C)cc(C)nc4nn3c2C)cc1	none (no result: IL-1B inflam inh, HT1080NT lethal, HT1080 IDH1KD tx, uPA surface inh)
Cc1cc(=O)[nH]c(SCc2ccc(Cl)cc2Cl)n1	DT40 TDP1 no CPT 23µM
O=C(COC(=O)Cc1n[nH]c(=O)c2ccccc12)Nc1c(Br)cc([N+](=O)[O-])cc1Br	none
NC(=O)CC(NC(=O)c1ccccc1)c1ccc(NCc2ccc(F)cc2)c([N+](=O)[O-])c1 (configuration not stated)	IL-1B inflam inh inconclusive, DT40 TDP1 no CPT inconclusive, DT40 TDP1 CPT 18.4µM
Cc1cccc(C(=O)Nc2nnc(-c3ccco3)o2)c1	DT40 TDP1 no CPT 10µM, DT40 TDP1 CPT 23µM
COc1ccc(CNC(=O)c2c(O)nc3c(C)cccn3c2=O)cc1	DT40 TDP1 no CPT 12µM, DT40 TDP1 CPT inconclusive (no result: IL-1B inflam inh, HT1080NT lethal, HT1080 IDH1KD tx, uPA surface inh)
COc1ccccc1C(=O)Nc1nnc(-c2ccc3c(c2)CCCC3)o1	IL-1B inflam inh -63, DT40 TDP1 no CPT 23µM, DT40 TDP1 CPT inconclusive, uPA surface inh inconclusive
COc1ccc(CN2C(=O)c3ccc(C(=O)O)cc3C2=O)cc1	none
Cc1ccc(S(=O)(=O)NOCc2ccccc2)cc1	DT40 TDP1 no CPT inconclusive
CC(C)c1ccc(NC2CCCN(C(=O)c3cccnc3)C2)cc1 (configuration not stated)	DT40 TDP1 no CPT inconclusive, DT40 TDP1 CPT inconclusive
O=c1c(CCc2ccccc2)nc2cnc(Oc3ccccc3)nc2n1C[C@H]1CCCO1	DT40 TDP1 no CPT 18µM, DT40 TDP1 CPT inconclusive (no result: IL-1B inflam inh, HT1080NT lethal, HT1080 IDH1KD tx, uPA surface inh)
COc1ccc(-c2csc(NC(=O)c3ccccc3S(C)(=O)=O)n2)cc1	IL-1B inflam inh -95, DT40 TDP1 no CPT inconclusive
CN(C)CCCNc1ncnc2sc(-c3ccccc3)cc12	IL-1B inflam inh -76, DT40 TDP1 no CPT 16µM, DT40 TDP1 CPT inconclusive, uPA surface inh inconclusive
Cc1ccccc1C(=O)Nc1nnc(-c2ccncc2)o1	DT40 TDP1 no CPT inconclusive
COC(=O)c1ccc(CN(c2ccc(C(=O)O)c(O)c2)S(=O)(=O)c2ccc(Cl)c([N+](=O)[O-])c2)cc1	IL-1B inflam inh -86, DT40 TDP1 no CPT 16µM, DT40 TDP1 CPT 16µM
Cc1nc(CN2C(=O)C3(CCC3)ON=C2c2cccc(Cl)c2)cs1	DT40 TDP1 no CPT inconclusive, DT40 TDP1 CPT inconclusive (no result: uPA surface inh)
CCn1c(-c2ccccc2)csc1=Nc1ccc(O)cc1	IL-1B inflam inh -95, DT40 TDP1 no CPT inconclusive, DT40 TDP1 CPT inconclusive
COc1cc(C(=O)N2CCN(c3ccccc3OC)CC2)c([N+](=O)[O-])cc1OC	DT40 TDP1 no CPT inconclusive
O=C(CSc1nccn1Cc1ccc(F)cc1)Nc1ccc2c(c1)OCCO2	none (no result: IL-1B inflam inh, HT1080NT lethal, HT1080 IDH1KD tx, uPA surface inh)
